Results from PubChem BioAssay AID2540 (Sanford-Burnham Center for Chemical Genomics, 2010).
The campaign covered roughly 330,000 compounds. About 4,100 (1.2%) were called active. The full list was thinned out, with actives kept by preference. A number with no mark means an inactive call. No stated cut-off is given here; in the data, active means inhibition above about 50%; inactive means the rest.

Each compound was assayed against Sentrin-specific protease 8 (Homo sapiens) (UniProt Q96LD8) (assay: SENP8 protease inhibitors, primary screen, biochemical, luminescence (AID 2540)). Details: purified SENP8, Z-RLRGG-aminoluciferin cleavage, at 10 µM, stronger effect = higher value.
Sentrin-specific protease 8 (Homo sapiens), sequence (Q96LD8 whole entry, looked up): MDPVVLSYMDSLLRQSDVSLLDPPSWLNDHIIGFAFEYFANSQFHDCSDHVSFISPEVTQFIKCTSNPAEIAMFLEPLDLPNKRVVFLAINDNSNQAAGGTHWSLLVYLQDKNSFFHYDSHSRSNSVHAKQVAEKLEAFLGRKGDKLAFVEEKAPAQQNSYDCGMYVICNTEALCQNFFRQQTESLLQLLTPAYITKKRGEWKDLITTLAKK

Question: For `O=C(N/N=C/c1ccc(Cl)c(Cl)c1)c1ccc2nc[nH]c2c1`, which inhibition is on record?
Answer: -2.15%

Question: For `O=C(CSC(=S)N1CCOCC1)c1cc(Br)cc(Br)c1O`, which inhibition is on record?
Answer: -4.17%

Question: `Cc1nnc(SCc2ccc(C(=O)c3ccc(Cl)cc3)o2)n1-c1ccccc1` was tested. Which inhibition did it give?
Answer: -8.59%

Question: With `Cc1ccc(S(=O)(=O)N2CCCCC2)cc1NC(=O)c1cccnc1` as the compound, how does the inhibition read?
Answer: -12.3%

Question: For `C/C(=N\OCC(=O)Nc1ccc(Br)cc1)c1cccs1`, which inhibition is on record?
Answer: -8.52%

Question: For `CC[N+](C)(CC)CCC[n+]1c(-c2ccccc2)c2cc(N)ccc2c2ccc(N)cc21`, which inhibition is on record?
Answer: 96.5% (active)

Question: How did the inhibition turn out when `Cn1c(Cn2nnc3ccccc32)nnc1SCC(=O)c1ccccc1F` was run?
Answer: 0%

Question: With `CC(=O)c1cccc(NC(=O)c2cc(C)nn2-c2ccccc2)c1` as the compound, how does the inhibition read?
Answer: -2.45%

Question: With `O=C(Nc1ccc(Cl)cn1)c1ccc2c(c1)OCCO2` as the compound, how does the inhibition read?
Answer: 75.8% (active)

Question: With `O=c1oc2cc(O)ccc2cc1-c1ccc(F)cc1` as the compound, how does the inhibition read?
Answer: 95.4% (active)

Question: Which inhibition does the source give for `Cc1nc(C(=O)N2CCCC(C(=O)c3ccc(Cl)cc3)C2)cs1` (centres undefined) here?
Answer: -2.8%

Question: How did the inhibition turn out when `C/C(=N\NC(=O)CC(C)C)c1c(C(F)(F)F)[nH]n(-c2nc3ccccc3s2)c1=O` was run?
Answer: 96.3% (active)

Question: For `CCOC(=O)c1cnc2sccn2c1=O`, which inhibition is on record?
Answer: -2.74%

Question: How did the inhibition turn out when `O=C(Cc1ccccc1)Nc1cccc(NC(=O)c2ccccc2)c1` was run?
Answer: -8.4%

Question: With `Cc1c(O)c(C)c2c(c1O)C(=O)C[C@@H](c1ccccc1)O2` as the compound, how does the inhibition read?
Answer: 6.05%

Question: Which inhibition does the source give for `O=C(COC(=O)/C=C/c1cn(-c2ccccc2)nc1-c1cccnc1)Nc1ccc(Cl)cc1Cl` here?
Answer: -4.08%

Question: How did the inhibition turn out when `O=C(c1ccc(F)cc1)n1cc(C(=S)N2CCOCC2)c2ccccc21` was run?
Answer: -5.7%

Question: `CC1CCC2(CC1)NC(=O)N(CC(=O)c1cccn1C)C2=O` (centres undefined) was tested. Which inhibition did it give?
Answer: -3.15%

Question: Which inhibition does the source give for `CCCCn1c(N)c(N(CC(C)C)C(=O)C2CSC3(C)CCC(=O)N23)c(=O)[nH]c1=O` (centres undefined) here?
Answer: -4.36%

Question: With `COc1cccc(NC(=O)CSc2nnc(C3CCCCC3)n2N)c1` as the compound, how does the inhibition read?
Answer: 6.19%

Question: Which inhibition does the source give for `CNC(=O)c1sc(NCc2ccccc2OC)nc1C` here?
Answer: 0.124%

Question: With `CC(C)CCN1C(=O)c2ccc(C(=O)Nc3cccc(S(N)(=O)=O)c3)cc2C1=O` as the compound, how does the inhibition read?
Answer: -8.58%

Question: With `Cc1c(CCO)c(=O)[nH]n1C(=O)c1c(F)cccc1F` as the compound, how does the inhibition read?
Answer: 13.4%

Question: `Brc1ccc(-c2nnc(-c3ccccc3)o2)o1` was tested. Which inhibition did it give?
Answer: 35.5%

Question: `O=C(Nc1ccc(F)cc1)c1cc2c(s1)CCCC2` was tested. Which inhibition did it give?
Answer: 90.8% (active)

Question: For `COc1cc(/C=C(\C#N)c2nc3ccccc3[nH]2)ccc1O`, which inhibition is on record?
Answer: 91.8% (active)

Question: How did the inhibition turn out when `CC1CC(C)CN(CCC(=O)Nc2ccc3c(c2)CCC3)C1` (centres undefined) was run?
Answer: 7.63%

Question: `COc1ccc2[nH]c(C(=O)Nc3ccccc3Cl)cc2c1` was tested. Which inhibition did it give?
Answer: -24.6%

Question: For `CCn1cc(CN2CCC(C(=O)Nc3cccc(-c4cccc(Cl)c4)c3)CC2)c(C)n1`, which inhibition is on record?
Answer: -6.83%

Question: With `O=c1ccnc(Nc2ccc(Cl)cc2)[nH]1` as the compound, how does the inhibition read?
Answer: -3.3%

Question: With `O=c1[nH]n(-c2ccc([N+](=O)[O-])cc2)c(=O)c2ccccc12` as the compound, how does the inhibition read?
Answer: -5.71%

Question: How did the inhibition turn out when `O=C(Nc1ccc(C2CC2(Cl)Cl)cc1)c1cccc([N+](=O)[O-])c1` (centres undefined) was run?
Answer: 50.5% (active)

Question: For `Cc1ccc(NC(=O)c2sccc2C)cc1[N+](=O)[O-]`, which inhibition is on record?
Answer: 3.23%

Question: For `O=C(COC(=O)c1cnc(Cl)c(Cl)c1)NCc1ccco1`, which inhibition is on record?
Answer: -1.98%

Question: With `CC(=O)c1ccc(S(=O)(=O)NC2CC(=O)N(c3ccc4c(c3)OCCO4)C2)cc1` (centres undefined) as the compound, how does the inhibition read?
Answer: -4.2%

Question: With `N#CCCN(C(=O)COC(=O)c1ccc2c(c1)OCCO2)c1ccccc1` as the compound, how does the inhibition read?
Answer: 10%

Question: With `CN1C(=O)CC(c2ccccc2)C1=O` (centres undefined) as the compound, how does the inhibition read?
Answer: 1.07%

Question: `CSC1=N/C(=C\C=C\c2cccs2)C(=O)S1` was tested. Which inhibition did it give?
Answer: 53.6% (active)

Question: How did the inhibition turn out when `Cc1nc2nc(CSc3nc4ccccc4s3)cc(=O)n2[nH]1` was run?
Answer: -14.3%

Question: Which inhibition does the source give for `O=C(Nc1cccc(Cl)c1)Nc1ccccc1NS(=O)(=O)c1cccs1` here?
Answer: 11.3%

Question: How did the inhibition turn out when `COc1ccc2oc(-c3cccc(NC(=O)CSc4ccc(Cl)cc4)c3)nc2c1` was run?
Answer: -5.16%

Question: With `CN(c1ccc2nc3ccccc3c(=O)n2n1)C1CCCCC1` as the compound, how does the inhibition read?
Answer: 92.6% (active)

Question: Which inhibition does the source give for `CCOc1ccc(-c2nnc(-c3ccco3)o2)cc1` here?
Answer: 73.3% (active)

Question: For `O=C(COC(=O)c1c2c(nc3ccccc13)CCCC2)c1ccc(Br)s1`, which inhibition is on record?
Answer: -1.41%

Question: How did the inhibition turn out when `O=C(Nc1c2c(nn1-c1ccc(F)cc1)CS(=O)C2)C12CC3CC(CC(C3)C1)C2` (centres undefined) was run?
Answer: -3.44%

Question: `Clc1ccc(C=NC23CN4CN(CN(C4)C2)C3)cc1` was tested. Which inhibition did it give?
Answer: 8.45%

Question: `O=C(COC(=O)c1ccc(S(=O)(=O)Nc2ccccc2)cc1)NCC1CCCO1` (centres undefined) was tested. Which inhibition did it give?
Answer: -2.95%

Question: `Cc1ccc(-c2cn3cc(C)ccc3n2)cc1` was tested. Which inhibition did it give?
Answer: 84.7% (active)

Question: For `COc1cccc(-c2nc3cc(C)ccc3o2)c1`, which inhibition is on record?
Answer: 96.2% (active)

Question: With `Cc1ccc(-n2[nH]c(C)c(/C=N/NC(=O)c3cccc([N+](=O)[O-])c3)c2=O)cc1C` as the compound, how does the inhibition read?
Answer: -5.78%

Question: How did the inhibition turn out when `N/C(=N\OC(=O)CC1CCCCC1)c1ccccc1` was run?
Answer: 18.2%

Question: With `CCOC(=O)C1CCCCN1Cc1ccc(OC)c(OC)c1OC` (centres undefined) as the compound, how does the inhibition read?
Answer: -0.162%

Question: With `Cn1cccc1Cc1nnc(SCC(=O)NCc2ccc3c(c2)OCO3)n1CCc1ccccc1` as the compound, how does the inhibition read?
Answer: 2.69%

Question: How did the inhibition turn out when `O=C(COC(=O)c1ccccn1)NNC(=O)c1ccc([N+](=O)[O-])cc1` was run?
Answer: -16.2%

Question: Which inhibition does the source give for `CC(OC(=O)c1ccc(NS(=O)(=O)c2ccc3[nH]c(=O)[nH]c3c2)cc1)C(=O)Nc1cccc(Cl)c1Cl` (centres undefined) here?
Answer: -9.53%

Question: Which inhibition does the source give for `Cc1cc(C(=O)Nc2nnc(C3CC3)s2)c(C)s1` here?
Answer: 74.1% (active)

Question: With `Cc1nc(NC(=O)c2ccc3c(c2)OCCO3)ccc1Br` as the compound, how does the inhibition read?
Answer: 74.8% (active)

Question: Which inhibition does the source give for `O=C(Nc1ccccc1)OCc1cn(-c2ccc(Cl)cc2)nn1` here?
Answer: -2.31%

Question: `CCc1ccc(Oc2coc3cc(O)ccc3c2=O)cc1` was tested. Which inhibition did it give?
Answer: -15.7%

Question: `Oc1c(Cl)cc(Cl)c(Cl)c1Cc1c(O)c(Cl)cc(Cl)c1Cl` was tested. Which inhibition did it give?
Answer: 28.5%

Question: Which inhibition does the source give for `O=C(CSc1ncnc2c1nnn2Cc1ccc(F)cc1)NC1CCCC1` here?
Answer: -8.4%

Question: Which inhibition does the source give for `CC(OC(=O)CCCOc1ccccc1)C(=O)Nc1ccc(Cl)cn1` (centres undefined) here?
Answer: -14.4%

Question: How did the inhibition turn out when `CCN(CC)CCOc1ccc2c(c1)C(=NNC(=O)c1ccccn1)c1cc(OCCN(CC)CC)ccc1-2` was run?
Answer: -1.52%

Question: `CCOC(=O)N1CCN(C(=O)Cn2cnc3ccccc3c2=O)CC1` was tested. Which inhibition did it give?
Answer: -8.63%
